Test results taken from PubChem BioAssay (EPA / NIEHS).
Records with an inconclusive call do not appear. Activity calls are given as the source filed them. Rule for the calls, unless noted: active = hit-call score of the fitted dose curve at least 0.9, where 1 is the maximum; inactive = score below 0.9.

Tests used:
[1] = target: Paired box protein Pax-6 (Homo sapiens) (UniProt P26367); experiment: ATG_Pax6_CIS: Attagene CIS-FACTORIAL HepG2 Assay for human Paired Box 6 (PAX6) (AID 2282956); details: HepG2 CIS-FACTORIAL PAX6 reporter transcription, RNA readout; actives raise or lower the signal
In short: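 Fluorescent RT-PCR products separated by capillary electrophoresis report PAX6-linked promoter mRNA in HepG2 cells 24 h post-dose. Curves fitted bidirectionally, DMSO as negative control.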

[2] = ATG_PPRE_CIS: Attagene CIS-FACTORIAL HepG2 Assay for human Peroxisome Proliferator-activated Response Element (PPRE) (AID 2282958); details: HepG2 PPRE cis-element reporter, Attagene transcription factor profiling; actives raise or lower the signal
In short: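 Endogenous PPRE-driven transcription is measured in HepG2 cells carrying transfected multi-reporter constructs. Reporter transcripts are quantified by RT-PCR, HpaI digestion and capillary electrophoresis 24 h after dosing. DMSO baseline, bidirectional fit.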

[3] = ATG_Sox_CIS: Attagene CIS-FACTORIAL HepG2 Assay for human SRY-box transcription factor (SOX) (AID 2282960); details: HepG2 Attagene cis-factorial SOX reporter, mRNA; actives raise or lower the signal
In short: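 Reporter transcripts, measured by RT-PCR and capillary electrophoresis of labelled fragments, report endogenous SOX transcription factor activity. Transiently transfected human HepG2 cells receive chemical for 24 h; changes in either direction are fitted relative to DMSO.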

[4] = target: Transcription factor Sp1 (Homo sapiens) (UniProt P08047); experiment: ATG_Sp1_CIS: Attagene CIS-FACTORIAL HepG2 Assay for human Specificity Protein 1 (Sp1) (AID 2282961); details: HepG2 Sp1 cis-reporter transcription, actives raise or lower the signal
In short: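 Read-out is reporter transcript level, measured by RT-PCR and fluorescent capillary electrophoresis after 24 h chemical treatment. System: transiently transfected HepG2 cells reporting endogenous transcription factor activity; gain or loss fitted against DMSO baseline.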

[5] = ATG_SREBP_CIS: Attagene CIS-FACTORIAL HepG2 Assay for human Sterol Regulatory Element Binding (SREBP) (AID 2282962); details: HepG2 Attagene cis-factorial SREBP reporter, mRNA; actives raise or lower the signal
In short: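 Endogenous factor activity is measured in HepG2 through multiplexed reporter units under cis-element control. Following a 24 h incubation, reporter transcripts are reverse-transcribed, PCR-amplified and sized by capillary electrophoresis; activity is fitted in both directions relative to DMSO.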

[6] = target: Signal transducer and activator of transcription 3 (Homo sapiens) (UniProt P40763); experiment: ATG_STAT3_CIS: Attagene CIS-FACTORIAL HepG2 Assay for human Signal Transducer and Activator of Transcription 3 (STAT3) (AID 2282963); details: HepG2, Attagene cis-factorial STAT3 reporter transcription; actives raise or lower the signal
In short: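 Readout: fluorescent reporter mRNA fragments resolved by capillary electrophoresis. Setup: HepG2 transfected with MRTUs reporting endogenous transcription-factor activity, dosed 24 h. Gain or loss of signal fitted bidirectionally against DMSO control.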

[7] = ATG_TA_CIS: Attagene CIS-FACTORIAL HepG2 Assay for human TA Basal Promoter (AID 2282964); details: HepG2 Attagene CIS-factorial TA basal promoter reporter; actives raise or lower the signal
In short: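 Read-out: fluorescent reporter-transcript fragments resolved by capillary electrophoresis after RT-PCR and HpaI digestion. Source: HepG2 cells carrying transiently transfected multi-reporter cis constructs, treated 24 h. Endpoint fitted bidirectionally relative to DMSO.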

[8] = ATG_TCF_b_cat_CIS: Attagene CIS-FACTORIAL HepG2 Assay for human T-Cell-Factor with beta-catenin (TCF/b-cat) (AID 2282965); details: HepG2 TCF/beta-catenin cis-reporter transcription, actives raise or lower the signal
In short: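 HepG2, transient MRTU transfection, cis-element-driven reporters (endogenous TFs). 24 h compound exposure. Readout: reporter mRNA by RT-PCR + 6-FAM primer extension, HpaI digest, capillary electrophoresis. Gain/loss fit vs DMSO baseline.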

[9] = ATG_TAL_CIS: Attagene CIS-FACTORIAL HepG2 Assay for human TAL Basal Promoter (AID 2282966); details: HepG2 Attagene cis-factorial TAL promoter reporter; actives raise or lower the signal;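 note: background control endpoint measuring basal TAL promoter reporter mRNA not a specific factor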
In short: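 Human hepatoma HepG2 cells, transfected with promoter-regulated reporter units, were treated 24 h. Reporter transcript levels, measured through RT-PCR and capillary electrophoresis, were fitted for gain or loss relative to DMSO.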

[10] = ATG_TGFb_CIS: Attagene CIS-FACTORIAL HepG2 Assay for human Transforming Growth Factor (TGF) (AID 2282967); details: HepG2 Attagene CIS TGFb reporter, mRNA transcription; actives raise or lower the signal
In short: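 Transient MRTU transfection of HepG2 (FuGene 6). Dose 24 h. TriZol RNA, oligo(dT) RT, PCR, 6-FAM primer extension, HpaI cut, CE. Bidirectional fit, DMSO = baseline.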

[11] = ATG_VDRE_CIS: Attagene CIS-FACTORIAL HepG2 Assay for human Vitamin D Receptor Element (VDRE) (AID 2282968); details: HepG2 VDRE cis-reporter transcription, actives raise or lower the signal
In short: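 Transient MRTU transfection of HepG2, 24 h compound exposure. Readout: reporter transcripts via RT-PCR and capillary electrophoresis, fluorescence. Bidirectional fit vs DMSO.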

[12] = target: X-box-binding protein 1 (Homo sapiens) (UniProt P17861); experiment: ATG_Xbp1_CIS: Attagene CIS-FACTORIAL HepG2 Assay for human X-box Binding Protein 1 (XBP1) (AID 2282972); details: HepG2 XBP1 cis-element reporter, Attagene multiplex; actives raise or lower the signal
In short: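 Multiplexed cis-reporter readout in transfected HepG2 liver cells. Exposure lasted 24 hours. Activity in either direction was fitted against DMSO as negative control and baseline.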

[13] = ATG_M_19_TRANS: Attagene TRANS-FACTORIAL HepG2 Assay for M19 Transcription Factor (Internal Marker) (AID 2282974; active = hit-call score of the fitted dose curve at least 0.9, where 1 is the maximum); details: HepG2 Attagene TRANS-FACTORIAL M19 internal marker reporter
In short: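 Background-control readout: after 24 h chemical exposure of transfected HepG2 carrying GAL4-driven reporter units, RNA was reverse-transcribed, amplified, fluorescently labeled and sized by capillary electrophoresis; gain-of-signal fit against DMSO.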

[14] = target: Estrogen-related receptor gamma (Homo sapiens) (UniProt P62508); experiment: ATG_ERRg_TRANS: Attagene TRANS-FACTORIAL HepG2 Assay for human Estrogen-Related Receptor gamma (ERRg) (AID 2282977; active = hit-call score of the fitted dose curve at least 0.9, where 1 is the maximum;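 note: hits increase reporter signal over DMSO so potencies reflect activators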); details: HepG2 Attagene TRANS reporter, ERRg transactivation
In short: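 Exogenous NR-Gal4 chimera activity was assessed in HepG2 cells bearing transfected GAL4-UAS reporters. After 24 h dosing, total RNA underwent RT-PCR, fluorescent primer extension and HpaI digestion before capillary electrophoresis, with gain of signal scored against DMSO.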

[15] = ATG_PXRE_CIS: Attagene CIS-FACTORIAL HepG2 Assay for human Pregnane X Receptor Element (PXRE) (AID 2282957); details: HepG2 Attagene CIS-FACTORIAL PXRE reporter, mRNA; actives raise or lower the signal
In short: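 Bidirectional activity, baselined to DMSO, derived from reporter mRNA fluorescence (RT-PCR plus capillary electrophoresis) in HepG2 cells bearing cis-promoter reporter units, 24 h exposure.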

[16] = target: Estrogen receptor (Homo sapiens) (UniProt P03372); experiment: ATG_ERa_TRANS: Attagene TRANS-FACTORIAL HepG2 Assay for human Estrogen Receptor alpha (ERa) (AID 2282970; active = hit-call score of the fitted dose curve at least 0.9, where 1 is the maximum); details: HepG2 Attagene TRANS ERa GAL4 reporter, mRNA
In short: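 Signal derives from fluorescence of labelled reporter PCR fragments separated by capillary electrophoresis. HepG2 cells transiently carrying multiple GAL4-UAS reporter units were treated 24 hours, and induction above DMSO baseline was fitted as activity.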

[17] = target: Steroid hormone receptor ERR1 (Homo sapiens) (UniProt P11474); experiment: ATG_ERRa_TRANS: Attagene TRANS-FACTORIAL HepG2 Assay for human Estrogen-Related Receptor alpha (ERRa) (AID 2282971; active = hit-call score of the fitted dose curve at least 0.9, where 1 is the maximum); details: HepG2 Attagene TRANS reporter, ERRa transactivation
In short: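 Signal gain relative to DMSO for an ERRa-Gal4 chimeric receptor, read as reporter mRNA by RT-PCR/capillary electrophoresis. Human HepG2 liver cells, transient multiplex reporter transfection, 24 h chemical exposure.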

[18] = ATG_GAL4_TRANS: Attagene TRANS-FACTORIAL HepG2 Assay for GAL4 (Internal Marker) (AID 2282976; active = hit-call score of the fitted dose curve at least 0.9, where 1 is the maximum); details: HepG2 Attagene TRANS GAL4 internal marker reporter
In short: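 Liver HepG2 line bearing multiplexed GAL4-UAS reporter constructs; 24 h chemical treatment. Transcripts were quantified as fluorescent fragments on capillary electrophoresis after RT-PCR and HpaI cut, with activity fitted upward from DMSO.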

[19] = ATG_RORE_CIS: Attagene CIS-FACTORIAL HepG2 Assay for human RAR-related Orphan Receptor Element (RORE) (AID 2282959); details: HepG2 Attagene cis-factorial RORE reporter, mRNA; actives raise or lower the signal
In short: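 RORE reporter transcripts reflecting endogenous factor activity were read after 24 h compound exposure of transfected HepG2 cells, using reverse transcription, PCR, fluorescent labelling and capillary electrophoresis sizing. Gain or loss fitted against DMSO.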

[20] = target: Nuclear receptor subfamily 1 group I member 3 (Homo sapiens) (UniProt Q14994); experiment: ATG_CAR_TRANS: Attagene TRANS-FACTORIAL HepG2 Assay for human Constitutive Androstane Receptor (CAR) (AID 2282969; active = hit-call score of the fitted dose curve at least 0.9, where 1 is the maximum;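 note: activators raise reporter mRNA above DMSO so AC50 marks induction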); details: HepG2 Attagene TRANS-FACTORIAL CAR reporter
In short: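 Transiently transfected HepG2, multiplex TRANS reporters (CAR-Gal4 chimera driving GAL4-UAS reporter). 24 h dosing. Readout: reporter transcript by RT-PCR + capillary electrophoresis, fluorescence intensity; positive direction vs DMSO.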

Sequence of X-box-binding protein 1 (Homo sapiens) (P17861 whole entry, looked up): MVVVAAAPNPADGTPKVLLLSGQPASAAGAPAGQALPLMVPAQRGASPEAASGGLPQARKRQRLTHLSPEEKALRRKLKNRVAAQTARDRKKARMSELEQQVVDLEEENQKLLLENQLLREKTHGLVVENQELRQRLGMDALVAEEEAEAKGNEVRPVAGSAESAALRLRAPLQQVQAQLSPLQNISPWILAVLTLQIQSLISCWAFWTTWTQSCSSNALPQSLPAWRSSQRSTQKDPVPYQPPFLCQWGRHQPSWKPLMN
Sequence of Signal transducer and activator of transcription 3 (Homo sapiens) (P40763 whole entry, looked up, the tested form may be a part): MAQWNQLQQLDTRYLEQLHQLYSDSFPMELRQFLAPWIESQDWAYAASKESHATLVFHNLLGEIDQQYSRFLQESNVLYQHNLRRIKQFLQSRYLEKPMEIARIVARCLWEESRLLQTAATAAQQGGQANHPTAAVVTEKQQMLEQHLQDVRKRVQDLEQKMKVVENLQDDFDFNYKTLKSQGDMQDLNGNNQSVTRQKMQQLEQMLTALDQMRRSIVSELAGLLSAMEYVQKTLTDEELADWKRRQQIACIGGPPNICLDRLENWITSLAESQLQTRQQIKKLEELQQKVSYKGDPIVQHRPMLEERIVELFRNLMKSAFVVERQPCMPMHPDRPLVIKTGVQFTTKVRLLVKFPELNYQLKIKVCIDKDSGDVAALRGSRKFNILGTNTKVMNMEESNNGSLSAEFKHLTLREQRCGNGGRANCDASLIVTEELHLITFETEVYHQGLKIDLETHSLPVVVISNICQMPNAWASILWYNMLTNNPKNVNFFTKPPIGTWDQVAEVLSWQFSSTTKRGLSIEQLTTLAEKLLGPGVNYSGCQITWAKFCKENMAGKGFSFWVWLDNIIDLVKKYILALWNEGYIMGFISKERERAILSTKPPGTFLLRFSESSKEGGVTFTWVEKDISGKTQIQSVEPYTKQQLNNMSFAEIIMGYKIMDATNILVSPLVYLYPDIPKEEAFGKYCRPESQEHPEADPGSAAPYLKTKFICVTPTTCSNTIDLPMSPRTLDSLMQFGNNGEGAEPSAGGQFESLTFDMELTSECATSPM
Sequence of Transcription factor Sp1 (Homo sapiens) (P08047 whole entry, looked up): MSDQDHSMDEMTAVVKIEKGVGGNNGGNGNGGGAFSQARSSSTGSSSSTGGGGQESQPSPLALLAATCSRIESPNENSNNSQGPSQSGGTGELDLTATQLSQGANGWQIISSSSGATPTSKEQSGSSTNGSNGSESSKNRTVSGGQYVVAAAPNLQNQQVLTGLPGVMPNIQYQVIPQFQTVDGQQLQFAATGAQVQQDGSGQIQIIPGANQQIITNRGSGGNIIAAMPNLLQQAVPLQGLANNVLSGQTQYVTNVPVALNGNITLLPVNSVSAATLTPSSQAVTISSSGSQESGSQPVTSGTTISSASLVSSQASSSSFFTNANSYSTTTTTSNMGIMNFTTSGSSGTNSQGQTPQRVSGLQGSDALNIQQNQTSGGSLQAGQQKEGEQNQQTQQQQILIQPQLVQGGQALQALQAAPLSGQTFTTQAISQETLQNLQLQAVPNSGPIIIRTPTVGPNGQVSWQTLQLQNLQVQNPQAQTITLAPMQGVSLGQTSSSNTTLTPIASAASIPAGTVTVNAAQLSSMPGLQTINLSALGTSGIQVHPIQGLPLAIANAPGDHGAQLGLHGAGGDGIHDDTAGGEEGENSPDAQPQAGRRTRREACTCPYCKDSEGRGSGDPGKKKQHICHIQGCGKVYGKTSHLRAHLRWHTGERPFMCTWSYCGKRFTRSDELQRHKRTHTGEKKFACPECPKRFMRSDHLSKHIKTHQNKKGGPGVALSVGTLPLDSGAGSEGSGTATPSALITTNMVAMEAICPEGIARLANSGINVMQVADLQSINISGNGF
Sequence of Estrogen receptor (Homo sapiens) (P03372 whole entry, looked up, the tested form may be a part): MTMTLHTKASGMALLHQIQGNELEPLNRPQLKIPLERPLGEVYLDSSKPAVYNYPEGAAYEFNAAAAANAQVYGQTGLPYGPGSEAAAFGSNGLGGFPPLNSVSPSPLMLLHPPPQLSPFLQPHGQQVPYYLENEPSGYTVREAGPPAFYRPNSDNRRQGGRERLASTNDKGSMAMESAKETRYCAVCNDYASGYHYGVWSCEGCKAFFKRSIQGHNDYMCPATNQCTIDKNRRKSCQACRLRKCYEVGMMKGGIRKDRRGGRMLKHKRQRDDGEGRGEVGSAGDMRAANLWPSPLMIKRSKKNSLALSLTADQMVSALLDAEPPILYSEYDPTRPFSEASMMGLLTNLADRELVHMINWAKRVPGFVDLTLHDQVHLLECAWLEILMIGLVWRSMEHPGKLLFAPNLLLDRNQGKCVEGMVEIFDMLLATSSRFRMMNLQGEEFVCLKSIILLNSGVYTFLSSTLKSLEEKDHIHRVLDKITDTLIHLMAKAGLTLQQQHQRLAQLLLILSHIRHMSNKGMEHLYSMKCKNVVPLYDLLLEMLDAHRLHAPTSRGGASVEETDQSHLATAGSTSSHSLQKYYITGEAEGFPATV
Sequence of Estrogen-related receptor gamma (Homo sapiens) (P62508 whole entry, looked up, the tested form may be a part): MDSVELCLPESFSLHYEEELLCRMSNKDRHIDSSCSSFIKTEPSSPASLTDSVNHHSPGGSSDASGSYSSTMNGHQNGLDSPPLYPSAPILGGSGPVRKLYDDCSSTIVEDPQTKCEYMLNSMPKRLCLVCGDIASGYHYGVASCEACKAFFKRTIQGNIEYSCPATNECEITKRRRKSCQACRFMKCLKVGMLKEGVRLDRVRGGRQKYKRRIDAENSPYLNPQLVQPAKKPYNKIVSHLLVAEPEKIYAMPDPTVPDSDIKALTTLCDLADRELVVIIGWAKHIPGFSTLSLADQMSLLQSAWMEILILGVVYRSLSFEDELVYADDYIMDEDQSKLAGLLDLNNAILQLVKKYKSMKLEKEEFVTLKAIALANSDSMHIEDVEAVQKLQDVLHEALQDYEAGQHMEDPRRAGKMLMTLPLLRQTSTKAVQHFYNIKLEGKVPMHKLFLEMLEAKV
Sequence of Paired box protein Pax-6 (Homo sapiens) (P26367 whole entry, looked up): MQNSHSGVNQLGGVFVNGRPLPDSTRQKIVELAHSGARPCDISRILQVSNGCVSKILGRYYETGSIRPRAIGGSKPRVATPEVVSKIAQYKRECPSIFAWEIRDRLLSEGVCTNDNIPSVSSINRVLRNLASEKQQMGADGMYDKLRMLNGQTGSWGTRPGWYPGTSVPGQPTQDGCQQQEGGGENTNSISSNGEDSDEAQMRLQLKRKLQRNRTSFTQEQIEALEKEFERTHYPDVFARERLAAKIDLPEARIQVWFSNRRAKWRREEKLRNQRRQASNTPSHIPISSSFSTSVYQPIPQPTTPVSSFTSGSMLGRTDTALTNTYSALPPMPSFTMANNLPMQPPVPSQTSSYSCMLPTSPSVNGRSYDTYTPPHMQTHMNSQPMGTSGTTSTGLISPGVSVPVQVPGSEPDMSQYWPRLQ
Sequence of Steroid hormone receptor ERR1 (Homo sapiens) (P11474 whole entry, looked up, the tested form may be a part): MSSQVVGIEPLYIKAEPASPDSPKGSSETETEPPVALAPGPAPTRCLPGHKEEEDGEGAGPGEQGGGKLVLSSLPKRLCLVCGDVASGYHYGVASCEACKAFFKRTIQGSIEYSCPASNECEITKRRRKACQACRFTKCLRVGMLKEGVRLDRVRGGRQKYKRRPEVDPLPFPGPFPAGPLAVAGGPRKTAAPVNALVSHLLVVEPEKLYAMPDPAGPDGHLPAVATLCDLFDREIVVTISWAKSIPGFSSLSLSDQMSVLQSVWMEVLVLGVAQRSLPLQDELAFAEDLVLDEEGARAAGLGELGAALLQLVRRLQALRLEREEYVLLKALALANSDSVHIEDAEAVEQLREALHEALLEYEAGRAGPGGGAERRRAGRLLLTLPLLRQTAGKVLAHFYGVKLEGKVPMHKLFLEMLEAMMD
Sequence of Nuclear receptor subfamily 1 group I member 3 (Homo sapiens) (Q14994 whole entry, looked up, the tested form may be a part): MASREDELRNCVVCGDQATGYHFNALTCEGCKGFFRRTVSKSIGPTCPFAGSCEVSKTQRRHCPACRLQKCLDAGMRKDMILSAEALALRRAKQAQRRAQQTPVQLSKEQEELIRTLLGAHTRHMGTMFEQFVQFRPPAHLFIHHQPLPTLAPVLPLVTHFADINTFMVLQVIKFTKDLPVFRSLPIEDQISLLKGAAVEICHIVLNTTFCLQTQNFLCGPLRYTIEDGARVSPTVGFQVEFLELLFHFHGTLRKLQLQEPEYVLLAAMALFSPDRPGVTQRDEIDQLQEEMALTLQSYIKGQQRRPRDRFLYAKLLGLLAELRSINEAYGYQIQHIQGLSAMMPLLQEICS

## COC(=O)c1sccc1S(N)(=O)=O
[1]
  outcome: inactive
[2]
  outcome: inactive
[3]
  outcome: inactive
[4]
  outcome: inactive
[5]
  outcome: inactive
[6]
  outcome: inactive
[7]
  outcome: inactive
[8]
  outcome: inactive
[9]
  outcome: inactive
[10]
  outcome: inactive
[11]
  outcome: inactive
[12]
  outcome: inactive
[13]
  outcome: inactive
[14]
  outcome: inactive

## COc1c2ccoc2cc2oc(=O)ccc12
[1]
  outcome: inactive
[15]
  AC50: 26.9 µM (active)
[3]
  outcome: inactive
[4]
  outcome: inactive
[5]
  outcome: inactive
[6]
  outcome: inactive
[7]
  outcome: inactive
[8]
  outcome: inactive
[9]
  outcome: inactive
[11]
  outcome: inactive
[16]
  outcome: inactive
[12]
  outcome: inactive

## CCOCC(=O)O
[1]
  outcome: inactive
[2]
  outcome: inactive
[3]
  outcome: inactive
[4]
  outcome: inactive
[5]
  outcome: inactive
[7]
  outcome: inactive
[8]
  outcome: inactive
[9]
  outcome: inactive
[10]
  outcome: inactive
[11]
  outcome: inactive
[17]
  outcome: inactive
[12]
  outcome: inactive

## OCCN(CCO)c1ccccc1
[1]
  outcome: inactive
[15]
  outcome: inactive
[3]
  outcome: inactive
[4]
  outcome: inactive
[5]
  outcome: inactive
[6]
  outcome: inactive
[7]
  outcome: inactive
[8]
  outcome: inactive
[9]
  outcome: inactive
[16]
  outcome: inactive
[12]
  outcome: inactive
[13]
  outcome: inactive
[18]
  outcome: inactive

## c1cc(C(c2ccc(OCC3CO3)cc2)C(c2ccc(OCC3CO3)cc2)c2ccc(OCC3CO3)cc2)ccc1OCC1CO1 (stereo not given)
[1]
  AC50: 34.4 µM (active)
[2]
  outcome: inactive
[3]
  outcome: inactive
[4]
  AC50: 31.8 µM (active)
[5]
  outcome: inactive
[6]
  outcome: inactive
[7]
  AC50: 72.2 µM (active)
[8]
  AC50: 36.8 µM (active)
[9]
  AC50: 44.8 µM (active)
[10]
  outcome: inactive
[11]
  AC50: 17 µM (active)
[12]
  AC50: 22.9 µM (active)
[13]
  outcome: inactive
[18]
  outcome: inactive

## CCOC(=O)c1ccccc1C(=C1C=C(Br)C(=O)C(Br)=C1)c1cc(Br)c(O)c(Br)c1
[1]
  AC50: 39.3 µM (active)
[2]
  AC50: 19.8 µM (active)
[3]
  outcome: inactive
[4]
  AC50: 20.7 µM (active)
[5]
  outcome: inactive
[6]
  outcome: inactive
[7]
  outcome: inactive
[8]
  AC50: 24.8 µM (active)
[9]
  outcome: inactive
[10]
  outcome: inactive
[16]
  outcome: inactive

## O=C1C=CC(=O)O1
[1]
  outcome: inactive
[2]
  outcome: inactive
[19]
  outcome: inactive
[3]
  outcome: inactive
[4]
  outcome: inactive
[6]
  outcome: inactive
[7]
  outcome: inactive
[8]
  outcome: inactive
[9]
  outcome: inactive
[10]
  outcome: inactive

## CC(=O)C=CC1C(C)=CCC(C)C1(C)C (stereo not given)
[1]
  outcome: inactive
[2]
  outcome: inactive
[19]
  outcome: inactive
[3]
  outcome: inactive
[4]
  outcome: inactive
[5]
  outcome: inactive
[6]
  outcome: inactive
[9]
  outcome: inactive
[10]
  outcome: inactive
[11]
  outcome: inactive
[20]
  outcome: inactive
[16]
  outcome: inactive
[12]
  outcome: inactive
[18]
  outcome: inactive
[14]
  outcome: inactive

## CCCCCCCCCCOS(=O)(=O)O
[1]
  outcome: inactive
[2]
  AC50: 13.4 µM (active)
[19]
  AC50: 55 µM (active)
[3]
  outcome: inactive
[4]
  outcome: inactive
[5]
  outcome: inactive
[7]
  outcome: inactive
[8]
  outcome: inactive
[9]
  outcome: inactive
[11]
  outcome: inactive
[20]
  outcome: inactive
[16]
  outcome: inactive
[12]
  outcome: inactive
[13]
  outcome: inactive

## N=c1ccn2c(n1)O[C@H]1[C@H](O)[C@@H](CO)O[C@H]12
[1]
  outcome: inactive
[3]
  outcome: inactive
[4]
  outcome: inactive
[7]
  outcome: inactive
[8]
  outcome: inactive
[9]
  outcome: inactive
[10]
  outcome: inactive
[17]
  outcome: inactive
[12]
  outcome: inactive
[14]
  outcome: inactive

## C=CCOCC(O)CCl (stereo not given)
[1]
  outcome: inactive
[2]
  outcome: inactive
[19]
  outcome: inactive
[3]
  outcome: inactive
[4]
  outcome: inactive
[5]
  outcome: inactive
[6]
  outcome: inactive
[7]
  outcome: inactive
[8]
  outcome: inactive
[9]
  outcome: inactive
[10]
  outcome: inactive
[11]
  AC50: 34.8 µM (active)
[16]
  outcome: inactive
[12]
  outcome: inactive
[18]
  outcome: inactive
